# Results from PubChem BioAssay (NCATS).
# Several values for one entry are separate records, joined by “and”; a condition that tells them apart may be missing. Equal values may be shown once. Records with an inconclusive call do not appear. Entries that show only a call come without a potency. Activity calls are given as the source filed them. Unless noted, calls come from the whole dose curve; as a rule, active = well fitted curve in the direction sought with a large enough effect; inconclusive = small, poorly fitted or top-dose-only effect, or another doubt; inactive = no such curve, though single readings can be large; an effect the other way counts as inactive or inconclusive.
# How the values were obtained:
# [1] = biological target: Cytochrome P450 2C19 (Homo sapiens) (UniProt P33261); experiment: qHTS Assay for Inhibitors and Substrates of Cytochrome P450 2C19 (AID 899); note: nearly all actives have a fitted effect of over 60% in size; note: potency is the fitted concentration of half-maximal effect
# How it was run: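 In 50mM KPO4, the reaction held 5nM enzyme and KM-level (10uM) Luciferin-H EGE; it ran 60 min at 37C after NADPH regeneration and a 10 min compound preincubation. Luminescence values were scaled to 57uM ketoconazole as complete inhibition.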
# [2] = biological target: Cytochrome P450 1A2 (Homo sapiens) (UniProt P05177); experiment: p450-cyp1a2 (AID 410; calls by dose curve; note: potency is the fitted concentration of half-maximal effect)
# How it was run: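 Human CYP1A2 (20nM) demethylated Luciferin-ME at its Km (100uM) in 100mM KPO4. After 10 min compound preincubation, NADPH regeneration ran the reaction 60 min at room temperature. Luciferin was read by luminescence, normalized to 57 uM furafylline.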
# [3] = biological target: Cytochrome P450 2D6 (Homo sapiens) (UniProt P10635); experiment: qHTS Assay for Inhibitors and Substrates of Cytochrome P450 2D6 (AID 891); note: nearly all actives have a fitted effect of over 60% in size; note: potency is the fitted concentration of half-maximal effect
# How it was run: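 Human CYP2D6 (5 nM) with 30 uM Luciferin-ME EGE (at Km) in 100 mM KPO4, compound preincubated 10 min, then NADPH regeneration system for 60 min at room temperature. Luciferin read by luminescence; normalized to 1.43 uM quinidine.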
# [4] = qHTS assay for small molecule antagonists of peroxisome proliferator-activated receptor delta signaling (AID 588535; active = well fitted inhibition curve with a large enough effect in the signal ratio, with a control signal flat, not every such curve was filed as active; the % refers to the signal ratio; note: potency is the fitted concentration of half-maximal effect;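 for max response: cells co-treated with a PPAR-delta agonist as stimulator during compound exposure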); details: HEK293T PPARd-UAS-bla, beta-lactamase FRET ratio, 18 h; 460 nm channel
# How it was run: (§1)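 GeneBLAzer PPAR-delta-UAS-bla HEK293T cells in medium with 2% charcoal/dextran FBS were preincubated 5 hrs at 37 C, then given compounds, incubated 18 hrs at 37 C, and read by CCF4 beta-lactamase fluorescence; IC50 from Hill fits.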
# [5] = biological target: Peroxisome proliferator-activated receptor delta (Homo sapiens) (UniProt Q03181); experiment: as above
# How it was run: as §1
# [6] = biological target: Peroxisome proliferator-activated receptor gamma (Homo sapiens) (UniProt P37231); experiment: qHTS assay for small molecule agonists of peroxisome proliferator-activated receptor gamma signaling (AID 588536; active = well fitted curve in the direction sought with a large enough effect in the signal ratio, with a control signal flat, not every such curve was filed as active; the % refers to the signal ratio)
# How it was run: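 Ratiometric blue/green fluorescence (405 nm excitation; 460 and 530 nm emission) from CCF4-loaded HEK293 reporter cells serves as signal. Exposure to test compounds lasts 16 h at 37 C in medium containing 1% charcoal/dextran-treated serum.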
# [7] = biological target: Vitamin D3 receptor (Homo sapiens) (UniProt P11473); experiment: qHTS assay for small molecule antagonists of vitamin D receptor signaling (AID 588541; calls by dose curve;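 note: receptor activated by calcitriol during compound treatment; series mostly up to about 77 µM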)
# How it was run: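 VDR-UAS-bla HEK293T cells (2000/well, 2% charcoal-stripped FBS) were treated with titrated compounds plus 1-alpha,25-dihydroxyvitamin D3 (50 nM or 3 nM final) for 16 h at 37 C. CCF4 beta-lactamase fluorescence was read; Hill fits gave IC50.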
# [8] = biological target: Vitamin D3 receptor (Homo sapiens) (UniProt P11473); experiment: qHTS assay for small molecule agonists of vitamin D receptor signaling (AID 588543; calls by dose curve)
# How it was run: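 β-lactamase reporter, VDR-UAS-bla HEK293T, agonist mode. Cells plated 5 h at 37 °C, compound titration 16 h at 37 °C, CCF4 dye 2 h RT, ratio 460/530 nm. Hill fit → EC50, efficacy vs 50 nM 1α,25-(OH)2D3.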
# [9] = qHTS assay for small molecule agonists of retinoid X receptor alpha signaling (AID 588544); details: HEK293T RXRa-UAS-bla, beta-lactamase reporter, 18 h; 530 nm emission
# [10] = biological target: Thyroid hormone receptor beta (Homo sapiens) (UniProt P10828); experiment: qHTS assay for small molecule agonists of thyroid hormone receptor beta signaling (AID 588545; calls by dose curve)
# How it was run: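 Stimulation of a TR-driven beta-lactamase reporter was quantified in GripTite HEK 293 cells. Compound series ran for 18 hrs; curves were normalized to T3 and DMSO controls and fitted to yield EC50.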
# [11] = qHTS assay for small molecule antagonists of retinoid X receptor alpha signaling (AID 588546; active = well fitted inhibition curve with a large enough effect in the signal ratio, with a control signal flat, not every such curve was filed as active; the % refers to the signal ratio;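 note: cells stimulated with 9-cis-retinoic acid as agonist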); details: HEK293T RXRa-UAS-bla, beta-lactamase ratio, antagonist mode; measured here: W530 green channel, cytotoxicity proxy
# How it was run: (§2)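 Beta-lactamase reporter inhibition, read as CCF4 fluorescence ratio (ex 405, em 460/530 nm) after 2 h at RT. HEK293T UAS-bla cells, 2500/well, were stimulated with 9-cis-RA at 500 or 100 nM final alongside test compound for 18 h at 37 C.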
# [12] = biological target: Retinoic acid receptor RXR-alpha (Homo sapiens) (UniProt P19793); experiment: as above; details: HEK293T RXRa-UAS-bla, beta-lactamase ratio, antagonist mode
# How it was run: as §2
# [13] = qHTS assay for small molecule agonists of the antioxidant response element (ARE) signaling pathway (AID 651741; active = well fitted activation curve with a large enough effect in the signal ratio; the % refers to the signal ratio; note: potency is the fitted concentration of half-maximal effect)
# How it was run: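 ARE-bla HepG2 cells (beta-lactamase reporter under ARE control) were plated at 2,000 cells/well, preincubated 5 h at 37 C/5% CO2, then treated with DMSO-dissolved compounds for 16 h at 37 C; LiveBLAzer B/G FRET substrate added, fluorescence read after 2 h at room temperature.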
# [14] = qHTS assay for small molecule activators of the p53 signaling pathway (AID 651743; active = well fitted activation curve with a large enough effect in the signal ratio, not every such curve was filed as active; the % refers to the signal ratio; note: potency is the fitted concentration of half-maximal effect; for activation: series mostly up to about 92 µM); details: HCT-116 p53RE-bla, beta-lactamase FRET ratio, 16 h; activation: stronger effect = higher value
# How it was run: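 p53RE-bla HCT-116 cells with a stably integrated beta-lactamase reporter under p53 response elements were plated, rested 5 hours at 37 C/5% CO2, then exposed to compounds in DMSO for 16 hours at 37 C. LiveBLAzer B/G FRET substrate was read after 2 hours at room temperature.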
# [15] = qHTS assay for small molecule activators of the nuclear factor-kappa B (NF-kB) signaling pathway (AID 651749; active = well fitted activation curve with a large enough effect in the signal ratio; the % refers to the signal ratio; note: series mostly up to about 77 µM); details: NF-kB-bla ME-180 cells, beta-lactamase FRET ratio, 16 h; activation: stronger effect = higher value
# How it was run: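 ME-180 cells stably carrying a beta-lactamase reporter under an NF-kB response element were exposed to compound or DMSO vehicle for 16 hr at 37C, 5% CO2. Pathway activation was read by FRET, since reporter expression disrupts FRET.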
# [16] = biological target: Peroxisome proliferator-activated receptor alpha (Homo sapiens) (UniProt Q07869); experiment: qHTS assay for small molecule agonists of the peroxisome proliferator-activated receptor alpha (PPARalpha) signaling pathway (AID 651778); details: PathHunter PPARalpha complementation, chemiluminescence, 6 h; stronger effect = higher value
# How it was run: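 Cells plated at 2,000/well and held overnight at 37 C, 5% CO2, then compound added by pin tool for 6 hr; after PathHunter detection reagent and 60 min at room temperature, chemiluminescence from enzyme complementation was read.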
# [17] = qHTS assay for small molecule agonists of the antioxidant response element (ARE) signaling pathway measured by Nrf2-dependant transcriptional activity (AID 720636; active = well fitted curve in the direction sought with a large enough effect in the repeat runs; an effect the other way counts as inactive or inconclusive;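 note: HepG2 cells with an ARE-driven luciferase reporter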)
# How it was run: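 Reporter gene assay, HepG2 ARE-luc: 16 hr compound, 37 C, 5% CO2; read-out luciferase luminescence.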
# [18] = qHTS assay for small molecule agonists of the antioxidant response element (ARE) signaling pathway measured by Nrf2-dependant transcriptional activity - cell viability counter screen (AID 720653; active = well fitted curve in the direction sought with a large enough effect in the repeat runs; an effect the other way counts as inactive or inconclusive); details: ARE-bla HepG2 viability, CellTiter-Glo ATP luminescence, 16 h; stronger effect = lower value
# How it was run: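 ARE-bla HepG2 cells (2,000/well) rested 5 hrs at 37C/5% CO2, then exposed to compounds in DMSO for 16 hrs. Viability was read in the same wells as intracellular ATP by luminescence, 30 min at room temperature after reagent addition.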
# [19] = qHTS assay for cell viability of the p53RE-bla HCT-116 cell line (AID 743292); note: nearly all actives have a fitted effect of over 55% in size
# How it was run: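 Readout: CellTiter-Glo luminescence after 30 min RT. Treatment: compounds in DMSO, 16 h, 37 C. Cells: CellSensor p53RE-bla HCT-116, 4,000/well, preincubated 5 h.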
# [20] = biological target: Nuclear receptor subfamily 1 group I member 2 (Rattus norvegicus) (UniProt Q9R1A7); experiment: qHTS assay for small molecule activators of the rat pregnane X receptor (rPXR) signaling pathway (AID 651751; call rule not given here); details: rPXR reporter cells, luciferase (One-Glo), 24 h
# Nuclear receptor subfamily 1 group I member 2 (Rattus norvegicus), sequence (Q9R1A7 whole entry, looked up): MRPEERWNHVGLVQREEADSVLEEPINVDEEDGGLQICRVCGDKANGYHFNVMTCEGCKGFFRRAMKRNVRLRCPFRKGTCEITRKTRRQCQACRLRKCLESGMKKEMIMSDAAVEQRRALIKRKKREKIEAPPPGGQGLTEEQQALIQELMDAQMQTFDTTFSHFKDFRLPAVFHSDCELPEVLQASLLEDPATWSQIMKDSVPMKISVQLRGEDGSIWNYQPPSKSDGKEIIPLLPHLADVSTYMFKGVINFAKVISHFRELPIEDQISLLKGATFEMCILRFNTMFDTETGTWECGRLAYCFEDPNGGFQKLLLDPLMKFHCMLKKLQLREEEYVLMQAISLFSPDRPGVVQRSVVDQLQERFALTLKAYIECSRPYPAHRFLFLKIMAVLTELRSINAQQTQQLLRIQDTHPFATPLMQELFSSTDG
# Peroxisome proliferator-activated receptor delta (Homo sapiens), sequence (Q03181 whole entry, looked up): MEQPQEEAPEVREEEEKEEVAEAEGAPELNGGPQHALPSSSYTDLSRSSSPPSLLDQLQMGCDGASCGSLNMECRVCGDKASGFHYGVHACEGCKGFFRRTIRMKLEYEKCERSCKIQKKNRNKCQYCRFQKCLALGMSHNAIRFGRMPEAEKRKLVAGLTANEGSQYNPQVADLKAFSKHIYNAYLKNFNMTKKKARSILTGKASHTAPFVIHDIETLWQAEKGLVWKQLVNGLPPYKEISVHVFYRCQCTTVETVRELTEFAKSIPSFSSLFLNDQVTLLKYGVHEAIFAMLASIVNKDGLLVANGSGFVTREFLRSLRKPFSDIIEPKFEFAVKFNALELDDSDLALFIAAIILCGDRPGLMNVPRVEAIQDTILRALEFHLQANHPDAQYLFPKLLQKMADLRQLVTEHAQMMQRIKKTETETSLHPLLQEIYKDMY
# Cytochrome P450 2D6 (Homo sapiens), sequence (P10635 whole entry, looked up): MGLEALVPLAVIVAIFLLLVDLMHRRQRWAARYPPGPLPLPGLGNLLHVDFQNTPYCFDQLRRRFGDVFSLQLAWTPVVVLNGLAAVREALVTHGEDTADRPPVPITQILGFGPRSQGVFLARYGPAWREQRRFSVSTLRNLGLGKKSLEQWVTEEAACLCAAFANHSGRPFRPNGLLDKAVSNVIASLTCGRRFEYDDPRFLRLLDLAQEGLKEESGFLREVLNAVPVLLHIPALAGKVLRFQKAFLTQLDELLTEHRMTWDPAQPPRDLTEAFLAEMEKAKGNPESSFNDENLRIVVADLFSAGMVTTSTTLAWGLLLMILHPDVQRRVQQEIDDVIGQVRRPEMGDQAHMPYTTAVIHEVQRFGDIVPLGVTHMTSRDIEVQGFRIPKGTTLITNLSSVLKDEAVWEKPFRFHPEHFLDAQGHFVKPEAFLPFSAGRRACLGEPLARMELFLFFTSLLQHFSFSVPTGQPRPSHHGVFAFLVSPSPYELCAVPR
# Peroxisome proliferator-activated receptor alpha (Homo sapiens), sequence (Q07869 whole entry, looked up): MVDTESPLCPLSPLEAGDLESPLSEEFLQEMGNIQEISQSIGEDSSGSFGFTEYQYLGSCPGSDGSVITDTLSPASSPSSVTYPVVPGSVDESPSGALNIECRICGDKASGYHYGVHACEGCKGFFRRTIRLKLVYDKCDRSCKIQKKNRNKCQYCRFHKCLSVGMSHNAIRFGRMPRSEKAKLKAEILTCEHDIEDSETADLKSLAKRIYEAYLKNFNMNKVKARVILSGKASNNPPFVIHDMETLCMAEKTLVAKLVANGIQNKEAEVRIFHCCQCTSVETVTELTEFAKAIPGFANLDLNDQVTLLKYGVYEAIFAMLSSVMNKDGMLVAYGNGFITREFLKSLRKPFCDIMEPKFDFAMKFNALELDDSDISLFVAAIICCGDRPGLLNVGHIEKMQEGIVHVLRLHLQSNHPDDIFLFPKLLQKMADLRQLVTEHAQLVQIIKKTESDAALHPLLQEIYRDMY
# Cytochrome P450 1A2 (Homo sapiens), sequence (P05177 whole entry, looked up): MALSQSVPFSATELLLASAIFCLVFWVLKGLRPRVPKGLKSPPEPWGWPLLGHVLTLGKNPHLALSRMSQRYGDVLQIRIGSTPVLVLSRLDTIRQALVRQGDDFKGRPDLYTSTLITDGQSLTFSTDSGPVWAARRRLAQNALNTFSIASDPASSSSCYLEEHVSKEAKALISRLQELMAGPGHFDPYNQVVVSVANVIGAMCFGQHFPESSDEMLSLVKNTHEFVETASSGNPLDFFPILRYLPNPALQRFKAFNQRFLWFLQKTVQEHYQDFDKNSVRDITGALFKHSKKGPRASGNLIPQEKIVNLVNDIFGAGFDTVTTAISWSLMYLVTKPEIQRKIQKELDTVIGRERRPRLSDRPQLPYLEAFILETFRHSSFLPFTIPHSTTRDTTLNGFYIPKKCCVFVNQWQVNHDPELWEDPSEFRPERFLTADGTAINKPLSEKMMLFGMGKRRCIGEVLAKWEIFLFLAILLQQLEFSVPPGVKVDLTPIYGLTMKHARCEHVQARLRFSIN
# Cytochrome P450 2C19 (Homo sapiens), sequence (P33261 whole entry, looked up): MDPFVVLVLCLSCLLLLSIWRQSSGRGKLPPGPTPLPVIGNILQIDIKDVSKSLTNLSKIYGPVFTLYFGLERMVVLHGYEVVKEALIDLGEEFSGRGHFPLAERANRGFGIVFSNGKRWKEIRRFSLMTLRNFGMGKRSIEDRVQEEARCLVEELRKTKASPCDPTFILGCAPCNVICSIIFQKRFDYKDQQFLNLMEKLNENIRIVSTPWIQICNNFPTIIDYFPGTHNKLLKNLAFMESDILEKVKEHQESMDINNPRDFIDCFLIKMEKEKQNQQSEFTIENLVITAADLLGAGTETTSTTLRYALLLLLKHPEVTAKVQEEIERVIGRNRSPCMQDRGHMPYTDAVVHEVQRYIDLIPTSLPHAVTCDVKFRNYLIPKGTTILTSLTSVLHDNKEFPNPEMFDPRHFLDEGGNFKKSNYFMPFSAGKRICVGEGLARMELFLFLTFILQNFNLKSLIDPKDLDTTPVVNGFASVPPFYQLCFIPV
# Vitamin D3 receptor (Homo sapiens), sequence (P11473 whole entry, looked up): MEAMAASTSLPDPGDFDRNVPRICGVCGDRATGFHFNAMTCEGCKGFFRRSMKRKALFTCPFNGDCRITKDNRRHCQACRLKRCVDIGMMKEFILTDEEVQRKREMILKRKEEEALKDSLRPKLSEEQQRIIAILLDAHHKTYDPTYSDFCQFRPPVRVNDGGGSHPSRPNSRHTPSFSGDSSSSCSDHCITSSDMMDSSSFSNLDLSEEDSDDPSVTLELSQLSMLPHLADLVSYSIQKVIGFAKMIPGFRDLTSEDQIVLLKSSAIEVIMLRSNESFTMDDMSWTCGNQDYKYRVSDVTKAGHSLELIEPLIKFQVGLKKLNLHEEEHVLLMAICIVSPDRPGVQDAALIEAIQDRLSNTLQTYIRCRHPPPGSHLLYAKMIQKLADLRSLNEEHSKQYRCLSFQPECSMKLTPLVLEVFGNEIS
# Peroxisome proliferator-activated receptor gamma (Homo sapiens), sequence (P37231 whole entry, looked up): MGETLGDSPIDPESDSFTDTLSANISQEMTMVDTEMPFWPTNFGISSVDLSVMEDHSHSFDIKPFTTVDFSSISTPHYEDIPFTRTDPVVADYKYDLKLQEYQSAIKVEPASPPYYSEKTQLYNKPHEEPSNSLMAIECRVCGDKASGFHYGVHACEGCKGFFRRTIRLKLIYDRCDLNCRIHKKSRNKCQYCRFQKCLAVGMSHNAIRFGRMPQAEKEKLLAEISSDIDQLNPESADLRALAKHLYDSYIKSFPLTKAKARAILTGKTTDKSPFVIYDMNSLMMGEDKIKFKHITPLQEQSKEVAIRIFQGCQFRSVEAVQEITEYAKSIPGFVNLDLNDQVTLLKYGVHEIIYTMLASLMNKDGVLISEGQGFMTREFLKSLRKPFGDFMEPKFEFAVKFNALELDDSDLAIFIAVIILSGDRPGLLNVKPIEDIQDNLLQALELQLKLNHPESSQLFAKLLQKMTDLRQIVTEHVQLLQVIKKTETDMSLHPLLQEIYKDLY
# Retinoic acid receptor RXR-alpha (Homo sapiens), sequence (P19793 whole entry, looked up): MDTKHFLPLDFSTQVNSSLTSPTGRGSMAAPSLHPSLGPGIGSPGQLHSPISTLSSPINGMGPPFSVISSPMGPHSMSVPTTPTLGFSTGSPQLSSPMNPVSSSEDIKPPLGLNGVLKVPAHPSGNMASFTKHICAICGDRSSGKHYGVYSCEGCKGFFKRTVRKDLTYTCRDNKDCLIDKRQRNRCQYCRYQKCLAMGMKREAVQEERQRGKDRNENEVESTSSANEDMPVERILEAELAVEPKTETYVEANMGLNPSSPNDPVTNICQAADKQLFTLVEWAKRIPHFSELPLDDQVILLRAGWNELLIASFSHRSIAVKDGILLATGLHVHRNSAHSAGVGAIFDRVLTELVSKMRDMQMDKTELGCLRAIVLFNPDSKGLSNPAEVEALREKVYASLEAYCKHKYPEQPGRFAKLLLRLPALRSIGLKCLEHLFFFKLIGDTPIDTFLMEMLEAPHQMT
# Thyroid hormone receptor beta (Homo sapiens), sequence (P10828 whole entry, looked up): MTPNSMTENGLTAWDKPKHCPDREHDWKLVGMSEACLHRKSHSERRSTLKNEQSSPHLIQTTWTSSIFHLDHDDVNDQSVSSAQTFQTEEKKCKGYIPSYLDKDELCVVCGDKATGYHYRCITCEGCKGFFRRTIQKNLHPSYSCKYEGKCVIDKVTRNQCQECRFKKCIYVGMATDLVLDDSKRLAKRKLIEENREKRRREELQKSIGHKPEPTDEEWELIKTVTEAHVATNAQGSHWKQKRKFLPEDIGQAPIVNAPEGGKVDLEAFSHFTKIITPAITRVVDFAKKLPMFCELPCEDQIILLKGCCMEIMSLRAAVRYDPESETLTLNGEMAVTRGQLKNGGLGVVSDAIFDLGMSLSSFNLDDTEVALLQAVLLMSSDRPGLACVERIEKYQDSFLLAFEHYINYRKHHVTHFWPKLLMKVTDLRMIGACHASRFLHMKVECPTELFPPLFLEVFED
smiles,measurement,setting,value
CCN1C[C@]2(C)CC[C@H](OC)[C@@]34[C@@H]2[C@H](OC(C)=O)[C@]2(OCO[C@@]25C[C@@H](OC)[C@@H]2C[C@@]3(O)[C@H]5[C@@H]2OC)[C@H]14,Potency,[1],inactive
CC(C)N(CC[C@@](C(N)=O)(c1ccccc1)c1ccccn1)C(C)C,Potency,[2],inactive
COc1cc2c(cc1O)C[C@H]1c3c(cc(O)c(OC)c3-2)CCN1C,Potency,[3],7.94 µM (active)
same,Potency,[1],inactive
CNC[C@H](O)c1ccc(O)cc1,Potency,[3],inactive
same,Potency,[1],inactive
CC(=O)O[C@H]1C[C@@H](O[C@@H]2[C@H](C)O[C@H](O[C@@H]3[C@H](C)O[C@H](O[C@@H]4CC[C@@]5(C)[C@@H](CC[C@]6(C)[C@]5(C)C[C@H](O)[C@]5(C)[C@@H](C7=CC(=O)OC7)CC[C@@]56O)C4)C[C@@H]3O)C[C@@H]2O)O[C@@H](C)[C@H]1O[C@H]1O[C@@H](CO)[C@@H](O)[C@@H](O)[C@@H]1O,Potency,[2],inactive
C[N+]1(C)CCO[C@](O)(c2ccc(-c3ccc([C@]4(O)C[N+](C)(C)CCO4)cc3)cc2)C1,Potency,[2],inactive
c1cncc([C@H]2CCCCN2)c1,Potency,[2],0.1 µM (active)
same,Potency,[3],12.6 µM (active)
same,Potency,[1],5.01 µM (active)
C[C@@]12CC[C@H](O)C[C@@H]1CC[C@H]1[C@H]2CC[C@@]2(C)[C@@H](C3=CC(=O)OC3)CC[C@]12O,Potency,[2],inactive
COc1cc2c(c(OC)c1OC)-c1ccc(O)c(=O)cc1[C@@H](NC(C)=O)CC2,Potency,[3],inactive
same,Potency,[1],inactive
C[C@@H]1O[C@H](O[C@@H]2CC[C@@]3(C=O)[C@H]4CC[C@@]5(C)[C@@H](C6=CC(=O)OC6)CC[C@@]5(O)[C@@H]4CC[C@]3(O)C2)C[C@H](O)[C@@H]1O,Potency,[2],inactive
CCCCCCCCCc1ccc(O)cc1,max response,[4],-9.37% and -27.9%
same,Potency,[5],inactive
same,outcome,[6],inactive
same,outcome,[7],inactive
same,outcome,[8],inactive
same,max response,[9],-5.72%
same,outcome,[10],inactive
same,max response,[11],-16.1%
same,max response,[12],0.938% (inactive)
same,Potency,[13],75 µM (active) and 30.6 µM (active)
same,activation,[14],-1.55% (inactive) and -0.009% (inactive)
same,activation,[15],1.31% (inactive)
same,max response,[16],6.94% (inactive) and 6.09% (inactive)
same,outcome,[17],inactive
same,max response,[18],-6.51% (inactive) and -5.9% (inactive)
same,Potency,[19],inactive
same,max response,[20],-1.03% (inactive) and 0.419% (inactive)
O=C1C(Cl)=C(Cl)C(=O)C(Cl)=C1Cl,max response,[4],-78.9%
same,Potency,[5],12.6 µM (active)
same,Potency,[13],26.6 µM (active)
same,Potency,[14],25.1 µM (active)
same,max response,[16],-6.11% (inactive)
same,max response,[20],-2.19% (inactive)
CC[C@@H]1[C@@H]2C[C@H]3[C@H]4N(C)c5ccccc5[C@@]45C[C@@H]([C@@H]2[C@@H]5O)N3[C@H]1O,Potency,[3],3.98 µM (active)
CN1[C@@H]2CC[C@H]1CC(O)C2 (stereo partly specified),Potency,[2],inactive
Clc1ccc([C@@H](OCCN2CCCCC2)c2ccccc2)cc1,Potency,[2],12.6 µM (active)
same,Potency,[3],0.0158 µM (active)
C[C@@H]1O[C@H](O[C@@H]2C=C3CC[C@H]4[C@@H](CC[C@]5(C)[C@@H](c6ccc(=O)oc6)CC[C@]45O)[C@@]3(C)CC2)[C@@H](O)[C@H](O)[C@@H]1O,Potency,[2],inactive
COc1cc(N)c(Cl)cc1C(=O)N[C@@H]1CN2CCC1CC2,Potency,[2],inactive
O=C1C=C2C=C[C@H]3C[C@@]2(O1)[C@H]1CCCCN31,Potency,[2],inactive
same,Potency,[3],inactive
same,Potency,[1],inactive
C[N+]1=Cc2cc3c(cc2CC1)OCO3,Potency,[3],15.8 µM (active)
same,Potency,[1],inactive
CN1C[C@H](CO)C=C2c3cccc4[nH]cc(c34)C[C@@H]21,Potency,[3],0.126 µM (active)
C[C@@]12CC[C@H](O)C[C@@H]1CC[C@H]1[C@@H]2C[C@@H](O)[C@]2(C)[C@@H](C3=CC(=O)OC3)CC[C@]12O,Potency,[1],inactive
